About 83,000 compounds went through this panel and 20% of them were active in at least one assay; those are over-represented in the sample as a whole.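 For each line, cells grew in 96-well plates with the test compound present at a single concentration for 48 hours.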 A number with no mark means an inactive call. Activity calls are given as the source filed them. Rule for the calls: active = growth percent below 10; inactive = the rest.
tested on: HL-60(TB) leukemia; assay: NCI-60 one-dose screen, 48 h (100 = growth as untreated, 0 = no growth, -100 = all killed); conditions: 10 µM unless noted

| SMILES | growth |
| --- | --- |
| CC1(C)Nc2cccc3c(N=Nc4ccc(N=Nc5ccccc5)c5ccccc45)ccc(c23)N1 | 86.1% |
| COc1c(OCCCN2CCOCC2)ccc2c3n(c(=NC(=O)c4cnc(N)nc4)nc12)CCN3 | 11.3% |
| CC(=O)/C(=C/c1ccc(Br)cc1)C(=O)c1ccccc1 | 57% |
| NC(=O)N/N=C\c1ccco1 | 102% |
| CSc1ccc(-c2n[nH]nc2-c2cc3ccccc3s2)cc1 | 38% |
| COc1ccc(OC)c(Cn2cc3c(c2-c2ccccc2)CCc2cnoc2-3)c1 | 32.2% |
| Cn1ccnc1C(=O)/C=C/c1ccc(C(=O)Nc2ccc(F)cc2)cc1 | -6.9% (active) |
| O=C(CCl)Oc1ccc([N+](=O)[O-])cc1 | 107% |
| C=C1C(=O)O[C@H]2[C@H]1CC/C(COC(=O)N1CCC[C@H]1C(=O)Nc1ccc(OC)c(C(N)=O)c1O)=C\CC[C@@]1(C)O[C@@H]21 | -10% (active) |
| CSc1nc2ncc([N+](=O)[O-])c(=O)n2[nH]1 | 106% |
| Clc1cccc(C2Cc3cnccc3-c3[nH]c4ccncc4c32)c1 (stereo not given) | 25.3% |
| O=C(Nc1ccccn1)[C@H](O)[C@@H](O)C(=O)N1CCOCC1 | 116% |
| CCOC(=O)Cc1csc2nc(-c3ccccc3)nn12 | 53% |
| CCN(Cc1ccc(CN(CC)C(=O)C(Cl)(Cl)Cl)cc1)C(=O)C(Cl)(Cl)Cl | 6.38% (active) |
| CC(NC(=O)CCl)c1ccccc1 (stereo not given) | 83.4% |
| Nc1ccc2c(c1)Cc1cc(NC(=O)C(F)(F)F)ccc1-2 | 98.4% |
| C/C=C/CSC(C)(C)C(=O)NC | 98.7% |
| CCCCC1=C(Br)C(=O)c2ncccc2C1=O | 83.3% |
| COc1ccc(OC)c(/C=C2\CCc3ccccc3C2=O)c1 | 16.9% |
| CCNNC(=O)[C@@H]1[C@H](c2cc(OC)c(OC)c(OC)c2)c2cc3c(cc2[C@H](O)[C@H]1CO)OCO3 | -24.1% (active) |

| SMILES | growth |
| --- | --- |
| CCCCCC/C=C\CCCCCCCCOc1ccc(CCOP(=O)(O)OCC[N+](C)(C)C)cc1 | -15.1% (active) |
| COc1c(F)cc(-n2c(C(=O)N3CC(F)C3)cc3cccnc32)cc1F | 98.3% |
| O=c1[nH]c(NCc2ccccc2)nc2nc(Nc3ccc(NC(=S)Nc4ccccc4)cc3)nc(-c3ccc(O)cc3O)c12 | 98.4% |
| CCc1c(C)c2ccc(O)c(-c3cc(-c4ccccc4)c(C#N)c(=O)[nH]3)c2oc1=O | 109% |
| Cc1ccc(S(=O)(=O)n2cc(C3C(Cl)C(=O)N3c3ccc(N4CCOCC4=O)cc3)c3ccccc32)cc1 (stereo not given) | 22.1% |
| Cc1cccc(/C=C/c2c(C(=O)/C=C/c3ccccc3)c(C)nc3ccccc23)c1 | -15.8% (active) |
| CCCCCCN=C(N)CCCCCCCCCCC(N)=NCCCCCC | 55.1% |
| CCc1cccc2c1S/C(=C/c1ccc(OC)cc1)C2=O | 5.21% (active) |
| c1ccc(CC(NCCNC(Cc2ccccc2)c2ccccc2)c2ccccc2)cc1 (stereo not given) | -0.655% (active) |
| C=C1C(=O)O[C@H]2[C@H]1CC/C(Cn1cc(CNC(=O)/C=C/c3c[nH]c4ccccc34)nn1)=C\CC[C@@]1(C)O[C@@H]21 | 29.9% |
| Clc1ccc(-c2nnc(-c3ccco3)o2)cc1 | 94.1% |
| CC/C(Cc1ccccc1)=C(\c1ccc(OCCCN(C)C)cc1)c1ccc(OC(=O)NCc2ccccc2)cc1 | 57.2% |
| C=CC(=O)OC1CCC(C(C)(C)CC)CC1 (stereo not given) | 84% |
| COCc1cc2c(cc1Br)OCO2 | 105% |
| CO[C@H]1CC[C@@]2(C)C(=CC[C@H]3[C@@H]4C[C@H](O)C[C@@]4(C)CC[C@@H]32)C1 | 22.6% |
| c1ccc([P+](CCCc2n(Cc3ccc4ccccc4c3)c3ccccc3[n+]2Cc2ccc3ccccc3c2)(c2ccccc2)c2ccccc2)cc1 | 22.6% |
| Cc1ccc(-c2nc3ccc(Cl)cn3c2NC2CCCCC2)o1 | 61.7% |
| CCOC(=O)C1CSC(C)(C(=O)OCC)N1 (stereo not given) | 83.8% |
| COc1ccc2nc3nc4ccc[nH]c4cc3c2c1 | 85.6% |
| NC(=O)c1noc(C(=O)c2ccccc2)c1N | 93.7% |
